“And” between values parts separate entries of the source, which are not always exact repeats. Identical values can stand only once.
What was measured:
Type in all cases: functional
[1] = target: Solute carrier family 2, facilitated glucose transporter member 1 (Homo sapiens) (UniProt P11166); assay: ST_JUDE_LEISH: Cytotoxicity at 2uM final concentration against transgenic Leishmania Mexicana promastigotes LmGLUT1 that are glucose transport deficient and complemented with the human glucose transporter GLUT1. Activity is measured by DNA content using SYBR green in vitro
[2] = target: Hexose transporter 1 (Plasmodium falciparum) (UniProt O97467); assay: ST_JUDE_LEISH: Cytotoxicity at 2uM final concentration against transgenic Leishmania Mexicana promastigotes LmPfHT that are glucose transport deficient and complemented with the Plasmodium falciparum hexose transporter. Activity is measured by DNA content using SYBR green in vitro
[3] = target: Glucose transporter (Leishmania mexicana) (UniProt O61059); assay: ST_JUDE_LEISH: Cytotoxicity at 2uM final concentration against transgenic Leishmania Mexicana promastigotes LmGT2 that are glucose transport deficient and complemented with the L. Mexicana glucose transporter 2. Activity is measured by DNA content using SYBR green in vitro

Solute carrier family 2, facilitated glucose transporter member 1 (Homo sapiens), sequence (P11166 whole entry): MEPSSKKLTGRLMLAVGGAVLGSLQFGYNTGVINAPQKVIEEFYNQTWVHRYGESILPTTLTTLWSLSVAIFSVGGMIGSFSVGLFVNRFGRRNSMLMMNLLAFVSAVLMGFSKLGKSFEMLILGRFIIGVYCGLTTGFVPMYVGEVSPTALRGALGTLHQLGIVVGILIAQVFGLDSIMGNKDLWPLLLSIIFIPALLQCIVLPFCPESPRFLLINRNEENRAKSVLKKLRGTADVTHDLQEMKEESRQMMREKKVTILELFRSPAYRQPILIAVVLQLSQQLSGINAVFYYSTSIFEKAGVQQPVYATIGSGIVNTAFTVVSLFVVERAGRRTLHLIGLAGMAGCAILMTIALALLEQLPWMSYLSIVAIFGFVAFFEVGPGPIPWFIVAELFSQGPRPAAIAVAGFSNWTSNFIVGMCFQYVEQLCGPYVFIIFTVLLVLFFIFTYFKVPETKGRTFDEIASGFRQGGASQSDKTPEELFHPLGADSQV

Structure (SMILES) | inhibition [1] | inhibition [2] | inhibition [3]
COc1ccc(C=CC(=O)NC2CCC(CN3CCC(c4c[nH]c5ccccc45)CC3)CC2)cc1 (stereo unspecified) | 3.28% and -0.32% | 1.24% and -0.89% | -5.37% and -4.75%
CC(=O)Nc1ccc(OCCN(CC(C)C)c2ccc(C#N)c(C(F)(F)F)c2)c(Cl)c1 | 3.54% | 2.7% | 2.53%
COC(=O)c1ccc(CC(C)NCC(O)c2cc(Cl)c(N)c(Cl)c2)cc1 (stereo unspecified) | 1.96% | 2.46% | 2.16%
CC[C@H]1CN2CC[C@H]1C[C@H]2[C@H](O)c1cc(-c2ccc(Cl)c(Cl)c2)nc2ccc(OC)cc12 | 12.6% | 9.65% | 9.4%
Cc1[nH]c2ccc(O)cc2c1C1CCN(CC2CCN(C(=O)/C=C/c3ccc(Cl)c(Cl)c3)CC2)CC1 | 0.92% | 0.19% | -0.96%
Cn1nc(-c2ccc(S(=O)(=O)NC3CCC(CN4CCC(c5c[nH]c6ccccc56)CC4)CC3)s2)cc1C(F)(F)F (stereo unspecified) | 5.26% and 1.76% | 4.54% and 4.39% | 1.24% and 0.16%
O=C(Nc1ccccc1Cl)NC1CCC(CN2CCC(c3c[nH]c4ccccc34)CC2)CC1 (stereo unspecified) | 4.02% and 5.1% | 3.83% and 5.22% | -1.83% and 3.04%
CCCCCC(C)C(C)c1cc(O)c2c3c(c(=O)oc2c1)CN(Cc1ccccc1)CC3 (stereo unspecified) | 2.03% | 0.04% | -0.43%
Cc1[nH]c2cc(Cl)ccc2c1C1=CCN(CCCCC2(C)C(=O)Nc3c(F)cccc32)CC1 (stereo unspecified) | 1.41% | 0.61% | 0.45%
CCOC(=O)c1ccc(CC(C)NCC(O)c2cccc(C(F)(F)F)c2)cc1 (stereo unspecified) | -2.26% | -1.71% | -0.87%
Cc1ccccc1C1=CCN(CCCN2c3ccccc3Sc3ccc(Cl)cc32)CC1 | 6.62% | 5.58% | 1.49%
N[C@@H](CCN1CCC(c2cccc(O)c2)CC1)Cc1ccc(F)c(F)c1 | 3.74% | 2.04% | 0.73%
CC(=O)Nc1ccc(OCCN(CC(F)(F)F)c2ccc(C#N)cc2C(F)(F)F)cc1 | 2.13% | 2.71% | 0.98%
CNCCc1c(O)ccc2ccccc12 | 2.95% | 3.27% | 3.59%
CN(C)CCCOc1ccc(CN2CCC(c3c[nH]c4ccc(NCC5CCCCC5)cc34)CC2)cc1 | 3.02% | 3.5% | 3.06%
CC[C@H]1CN2CC[C@H]1C[C@H]2[C@H](O)c1cc(N2CCCC(CO)C2)nc2ccc(OC)cc12 (stereo partly specified) | 2.62% | 1.73% | 0.11%

Structure (SMILES) | inhibition [1] | inhibition [2] | inhibition [3]
Cc1cc(C2CCCCN2C)ccc1-c1ccc(C(=O)N2CCc3cc4c(cc32)C2(CCN(C)CC2)CO4)cc1 (stereo unspecified) | 3.41% | 0.31% | 1.11%
CCN(CC)CCN1C(=O)C(O)(c2ccccc2Cl)c2c1cc(C#N)cc2C(F)(F)F (stereo unspecified) | 2.9% | 2.02% | 4.08%
CC(Cc1ccc(C2=CCNCC2)cc1)NCC(O)c1cccc(C(F)(F)F)c1 (stereo unspecified) | -2.15% | -1.67% | -0.93%
CN(C)c1cccc(NC(=O)NC2N=C(c3ccccc3)c3ccccc3N(CC(=O)N(C)c3ccccc3)C2=O)c1 (stereo unspecified) | 6.38% | 4.22% | 2.42%
O=C(C=Cc1ccc(Br)cc1)NC1CCC(CN2CCC(c3c[nH]c4ccccc34)CC2)CC1 (stereo unspecified) | 2.45% | 2.86% | 4.98%
CC(=O)Nc1ccc(CN2CCC(N(C)c3cc(NC(=O)c4ccc(F)cc4)ccn3)CC2)cc1 | 1.04% | 2.13% | 2.53%
Cc1[nH]c2ccccc2c1C1CCN(CC2CCC(NC(=O)/C=C/c3ccc(Cl)c(Cl)c3)CC2)CC1 (stereo unspecified) | 6.8% | 6.35% | 7.15%
COc1ccc(C(=O)C2CC2CN2CC=C(c3c[nH]c4ccc(OC)nc34)CC2)cc1 (stereo unspecified) | 1.91% | -1.74% | 2.37%
CCC1(C)CC(CCNCc2ccccc2O)(c2ccc(C)cc2)CCO1 (stereo unspecified) | -0.22% | -2.9% | -0.15%
CC(C)CCNC(=O)c1cc(C(=O)c2cc(F)ccc2O)cn(CCC(C)C)c1=O | 3.21% | 2.53% | 6.46%
Cc1[nH]c2ccc(O)cc2c1C1CCN(CC2CCC(NC(=O)/C=C/c3c(Cl)cccc3Cl)CC2)CC1 (stereo unspecified) | 1.67% | 0.48% | 3.62%
CCCCCc1cc(O)c2c(c1)OC(C)(C)CC2C1=CCN(Cc2cnc3ccccc3c2)CC1 (stereo unspecified) | 1.53% | 1.25% | 0.64%
CCc1ccc(CC(C)NCC(O)c2ccccc2)cc1 (stereo unspecified) | 1.06% | 1.04% | 1.94%
CC(C)CNCc1ccc(-c2ccc(CN(C(=O)NC3CCCCC3)C3CCN(Cc4ccccc4)CC3)cc2)cc1 | 7.16% | 3.25% | 6.77%
c1ccc(C(OCCC2CCN(Cc3cccc4cccnc34)CC2)c2ccccc2)cc1 | 9.36% | 8.53% | 5.64%
O=C(/C=C/c1ccc(Cl)c(Cl)c1)NC1CCC(CN2CCC(c3c[nH]c4ccc(O)cc34)CC2)CC1 (stereo unspecified) | 1.43% and 1.97% | 0.14% and 2.98% | -2.67% and 3.13%
